In PubChem BioAssay (NCATS):
Results filed as inconclusive are left out. The source made the active and inactive calls. Unless noted, calls come from the whole dose curve.

How the values were obtained:
[1] = target: Glucocorticoid receptor (Homo sapiens) (UniProt P04150); assay: qHTS assay for small molecule agonists of glucocorticoid receptor signaling (AID 588532; active = well fitted curve in the direction sought with a large enough effect in the signal ratio, with a control signal flat; the % refers to the signal ratio;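 note: 100% = dexamethasone at 0.1 µM and 0% = DMSO only wells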); conditions: HeLa MMTV-bla, beta-lactamase ratio, agonist, 18 h; activation: stronger effect = higher value, percent of dexamethasone control, DMSO zero
Sequence of Glucocorticoid receptor (Homo sapiens) (P04150 whole entry, looked up): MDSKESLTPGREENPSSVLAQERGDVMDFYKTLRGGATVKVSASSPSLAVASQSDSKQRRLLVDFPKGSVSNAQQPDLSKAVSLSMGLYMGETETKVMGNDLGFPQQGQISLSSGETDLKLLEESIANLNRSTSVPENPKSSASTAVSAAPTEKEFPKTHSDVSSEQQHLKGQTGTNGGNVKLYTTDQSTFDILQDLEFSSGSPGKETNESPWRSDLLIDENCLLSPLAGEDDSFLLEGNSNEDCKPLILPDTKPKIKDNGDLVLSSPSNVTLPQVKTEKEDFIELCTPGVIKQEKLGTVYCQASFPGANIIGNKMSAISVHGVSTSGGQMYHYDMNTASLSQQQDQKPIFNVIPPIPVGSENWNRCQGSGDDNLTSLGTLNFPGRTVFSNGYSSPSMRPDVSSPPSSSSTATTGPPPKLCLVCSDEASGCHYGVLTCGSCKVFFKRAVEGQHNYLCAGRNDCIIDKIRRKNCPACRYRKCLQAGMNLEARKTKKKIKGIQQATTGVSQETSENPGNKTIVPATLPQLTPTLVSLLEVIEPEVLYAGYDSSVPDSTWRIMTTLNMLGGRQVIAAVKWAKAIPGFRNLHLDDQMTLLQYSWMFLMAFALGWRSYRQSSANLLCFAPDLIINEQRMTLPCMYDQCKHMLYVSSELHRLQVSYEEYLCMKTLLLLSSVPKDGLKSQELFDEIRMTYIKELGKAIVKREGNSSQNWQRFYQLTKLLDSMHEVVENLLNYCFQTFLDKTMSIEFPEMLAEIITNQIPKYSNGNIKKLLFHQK
How it was run: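 Titration series, up to 92 uM, applied to GRE-bla HeLa cells for 18 h at 37 C. Detection by CCF4 FRET substrate after 2 h at RT.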

[2] = target: Peroxisome proliferator-activated receptor delta (Homo sapiens) (UniProt Q03181); assay: qHTS assay for small molecule agonists of peroxisome proliferator-activated receptor delta signaling (AID 588534);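 note: 0% = DMSO basal wells and 100% = positive control agonist at 10 µM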
Sequence of Peroxisome proliferator-activated receptor delta (Homo sapiens) (Q03181 whole entry, looked up): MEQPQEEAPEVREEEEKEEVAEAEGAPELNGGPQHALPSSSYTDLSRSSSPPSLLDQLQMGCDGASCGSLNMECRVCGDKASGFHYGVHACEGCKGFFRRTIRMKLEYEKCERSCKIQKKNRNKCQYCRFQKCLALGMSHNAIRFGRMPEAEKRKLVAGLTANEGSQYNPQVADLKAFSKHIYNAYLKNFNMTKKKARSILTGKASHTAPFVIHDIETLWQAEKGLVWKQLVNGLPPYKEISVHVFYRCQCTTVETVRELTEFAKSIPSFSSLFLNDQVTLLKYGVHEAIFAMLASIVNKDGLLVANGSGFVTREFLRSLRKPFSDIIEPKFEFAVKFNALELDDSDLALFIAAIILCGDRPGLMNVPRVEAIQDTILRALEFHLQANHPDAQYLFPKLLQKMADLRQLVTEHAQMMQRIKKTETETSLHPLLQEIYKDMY
How it was run: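 Agonist-mode qHTS; reporter cells, 5 hrs 37 C pre-incubation; compound titration, 18 hrs 37 C; CCF4 dye, 2 hrs RT; fluorescence read. EC50/efficacy via Hill fit.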

[3] = target: Peroxisome proliferator-activated receptor delta (Homo sapiens) (UniProt Q03181); assay: qHTS assay for small molecule antagonists of peroxisome proliferator-activated receptor delta signaling (AID 588535; active = well fitted inhibition curve with a large enough effect in the signal ratio, with a control signal flat, not every such curve was filed as active; the % refers to the signal ratio)
How it was run: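 Inhibition of PPAR-delta response element-driven beta-lactamase expression is measured in HEK293T cells exposed to a compound titration series for 18 hrs at 37 C. Half-maximal inhibition comes from Hill equation fitting.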

[4] = target: Vitamin D3 receptor (Homo sapiens) (UniProt P11473); assay: qHTS assay for small molecule antagonists of vitamin D receptor signaling (AID 588541);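 note: receptor activated by calcitriol during compound treatment; series mostly up to about 77 µM; % is set by controls: 0 for no effect and ±100 for the full control effect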
Sequence of Vitamin D3 receptor (Homo sapiens) (P11473 whole entry, looked up): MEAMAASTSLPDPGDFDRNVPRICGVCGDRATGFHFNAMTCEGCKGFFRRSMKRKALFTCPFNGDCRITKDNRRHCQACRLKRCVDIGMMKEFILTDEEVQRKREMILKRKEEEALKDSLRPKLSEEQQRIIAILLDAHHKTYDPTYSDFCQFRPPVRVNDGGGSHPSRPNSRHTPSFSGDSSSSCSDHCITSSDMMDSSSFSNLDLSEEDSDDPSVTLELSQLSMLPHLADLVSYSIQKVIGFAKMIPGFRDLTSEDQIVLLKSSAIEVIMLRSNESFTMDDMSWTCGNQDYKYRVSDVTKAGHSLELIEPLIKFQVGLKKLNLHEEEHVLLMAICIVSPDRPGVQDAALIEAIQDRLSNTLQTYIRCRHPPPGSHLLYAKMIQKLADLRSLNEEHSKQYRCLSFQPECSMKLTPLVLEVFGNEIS
How it was run: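 VDR-UAS-bla HEK293T cells (2000/well, 2% charcoal-stripped FBS) were treated with titrated compounds plus 1-alpha,25-dihydroxyvitamin D3 (50 nM or 3 nM final) for 16 h at 37 C. CCF4 beta-lactamase fluorescence was read; Hill fits gave IC50.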

[5] = target: Vitamin D3 receptor (Homo sapiens) (UniProt P11473); assay: qHTS assay for small molecule agonists of vitamin D receptor signaling (AID 588543);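 note: 0% = DMSO basal and 100% = reference agonist control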
How it was run: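 Agonist-mode beta-lactamase reporter: HEK293T VDR-UAS-bla cells in charcoal-stripped 2% FBS, compound series 16 h 37 C, CCF4 2 h RT. EC50 from Hill fit, scaled against DMSO and 50 nM calcitriol control.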

[6] = target: Retinoic acid receptor RXR-alpha (Homo sapiens) (UniProt P19793); assay: qHTS assay for small molecule agonists of retinoid X receptor alpha signaling (AID 588544);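 note: 0% = DMSO basal wells and 100% = reference agonist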
Sequence of Retinoic acid receptor RXR-alpha (Homo sapiens) (P19793 whole entry, looked up): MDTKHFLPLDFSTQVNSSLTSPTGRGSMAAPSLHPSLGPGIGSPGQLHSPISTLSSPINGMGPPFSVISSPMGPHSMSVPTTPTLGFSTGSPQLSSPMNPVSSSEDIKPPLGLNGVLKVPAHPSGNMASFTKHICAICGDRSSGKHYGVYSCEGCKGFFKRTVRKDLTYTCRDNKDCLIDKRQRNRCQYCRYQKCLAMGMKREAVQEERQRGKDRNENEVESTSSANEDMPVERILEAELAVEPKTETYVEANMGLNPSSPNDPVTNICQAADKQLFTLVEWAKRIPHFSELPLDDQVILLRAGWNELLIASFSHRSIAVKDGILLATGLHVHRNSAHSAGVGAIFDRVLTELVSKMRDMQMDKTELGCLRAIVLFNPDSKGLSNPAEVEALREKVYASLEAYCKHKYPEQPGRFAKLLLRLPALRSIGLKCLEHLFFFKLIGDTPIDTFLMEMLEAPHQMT

[7] = target: Thyroid hormone receptor beta (Homo sapiens) (UniProt P10828); assay: qHTS assay for small molecule agonists of thyroid hormone receptor beta signaling (AID 588545);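 note: 0% = DMSO only and 100% = 10 nM T3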
Sequence of Thyroid hormone receptor beta (Homo sapiens) (P10828 whole entry, looked up): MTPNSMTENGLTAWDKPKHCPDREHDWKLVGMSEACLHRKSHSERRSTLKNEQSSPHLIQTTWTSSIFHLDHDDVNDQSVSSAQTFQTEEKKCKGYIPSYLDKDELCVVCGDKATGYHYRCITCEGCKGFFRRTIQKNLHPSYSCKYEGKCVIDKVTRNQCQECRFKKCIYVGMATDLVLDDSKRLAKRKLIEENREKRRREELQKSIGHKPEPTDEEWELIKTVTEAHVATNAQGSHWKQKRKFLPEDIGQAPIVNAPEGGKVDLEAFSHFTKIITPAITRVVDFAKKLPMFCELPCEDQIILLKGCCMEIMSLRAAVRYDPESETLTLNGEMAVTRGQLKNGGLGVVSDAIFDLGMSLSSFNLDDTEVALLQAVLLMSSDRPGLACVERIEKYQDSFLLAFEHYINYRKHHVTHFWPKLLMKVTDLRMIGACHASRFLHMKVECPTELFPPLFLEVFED
How it was run: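 Compounds were tested as agonists in TR-UAS-bla-GripTite HEK 293 cells. After 18 hrs at 37 C, CCF4 substrate was added and fluorescence read after 2 hrs at room temperature.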

[8] = qHTS assay for small molecule antagonists of retinoid X receptor alpha signaling (AID 588546; active = well fitted inhibition curve with a large enough effect in the signal ratio, with a control signal flat, not every such curve was filed as active; the % refers to the signal ratio;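 note: cells stimulated with 9-cis-retinoic acid as agonist; % is set by controls: 0 for no effect and ±100 for the full control effect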); conditions: HEK293T RXRa-UAS-bla, beta-lactamase ratio, antagonist mode; measured here: W530 green channel, cytotoxicity proxy
How it was run: (§1)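 Beta-lactamase reporter inhibition, read as CCF4 fluorescence ratio (ex 405, em 460/530 nm) after 2 h at RT. HEK293T UAS-bla cells, 2500/well, were stimulated with 9-cis-RA at 500 or 100 nM final alongside test compound for 18 h at 37 C.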

[9] = target: Retinoic acid receptor RXR-alpha (Homo sapiens) (UniProt P19793); assay: as above; conditions: HEK293T RXRa-UAS-bla, beta-lactamase ratio, antagonist mode
How it was run: as §1

[10] = qHTS assay for small molecule activators of the nuclear factor-kappa B (NF-kB) signaling pathway (AID 651749; active = well fitted activation curve with a large enough effect in the signal ratio; the % refers to the signal ratio; note: series mostly up to about 77 µM; % of control where 0% means no effect); conditions: NF-kB-bla ME-180 cells, beta-lactamase FRET ratio, 16 h; activation: stronger effect = higher value
How it was run: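 Human ME-180 cervical cells with an NF-kB-bla construct; compounds added via 23 nL pin transfer, DMSO as vehicle; incubation 16 hr. Reporter activity measured by FRET disruption.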

[11] = qHTS assay for environmental chemicals that activate the Aryl hydrocarbon Receptor (AhR) signaling pathway (AID 651777; active = well fitted curve in the direction sought with a large enough effect; an effect the other way counts as inactive or inconclusive; note: % of control where 0% means no effect; nearly all actives have a fitted effect of over 15% in size); conditions: 1A2-DRE human hepatoma cells, luciferase, 24 h; activation: stronger effect = higher value
How it was run: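 Luminescence read-out: One-Glo added for 30 min at RT after 24 hr compound treatment (37 C, 5% CO2) of human hepatoma cells expressing a DRE/CYP1A2 promoter–luciferase reporter; increased signal indicates AhR activation.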

[12] = target: Peroxisome proliferator-activated receptor alpha (Homo sapiens) (UniProt Q07869); assay: qHTS assay for small molecule agonists of the peroxisome proliferator-activated receptor alpha (PPARalpha) signaling pathway (AID 651778; active = well fitted curve in the direction sought with a large enough effect; an effect the other way counts as inactive or inconclusive; note: % of control where 0% means no effect); conditions: PathHunter PPARalpha complementation, chemiluminescence, 6 h; max response: stronger effect = higher value
Sequence of Peroxisome proliferator-activated receptor alpha (Homo sapiens) (Q07869 whole entry, looked up): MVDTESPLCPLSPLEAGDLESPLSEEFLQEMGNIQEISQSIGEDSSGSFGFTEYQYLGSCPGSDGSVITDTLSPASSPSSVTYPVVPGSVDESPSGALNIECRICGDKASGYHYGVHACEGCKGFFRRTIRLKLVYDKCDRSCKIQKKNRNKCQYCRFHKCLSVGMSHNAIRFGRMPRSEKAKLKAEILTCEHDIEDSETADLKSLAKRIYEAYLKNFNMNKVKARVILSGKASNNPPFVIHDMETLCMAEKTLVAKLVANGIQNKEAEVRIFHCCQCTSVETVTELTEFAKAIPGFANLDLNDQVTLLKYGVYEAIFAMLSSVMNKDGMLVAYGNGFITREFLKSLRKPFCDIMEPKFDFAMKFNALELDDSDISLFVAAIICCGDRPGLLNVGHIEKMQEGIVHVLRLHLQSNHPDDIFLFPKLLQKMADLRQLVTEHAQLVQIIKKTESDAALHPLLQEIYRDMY
How it was run: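 Cells plated at 2,000/well and held overnight at 37 C, 5% CO2, then compound added by pin tool for 6 hr; after PathHunter detection reagent and 60 min at room temperature, chemiluminescence from enzyme complementation was read.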

[13] = qHTS assay for small molecule agonists of the antioxidant response element (ARE) signaling pathway measured by Nrf2-dependant transcriptional activity - cell viability counter screen (AID 720653; active = well fitted curve in the direction sought with a large enough effect in the repeat runs; an effect the other way counts as inactive or inconclusive; note: % is set by controls: 0 for no effect and ±100 for the full control effect); conditions: ARE-bla HepG2 viability, CellTiter-Glo ATP luminescence, 16 h; max response: stronger effect = lower value
How it was run: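 ARE-bla HepG2 cells (2,000/well) rested 5 hrs at 37C/5% CO2, then exposed to compounds in DMSO for 16 hrs. Viability was read in the same wells as intracellular ATP by luminescence, 30 min at room temperature after reagent addition.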

[14] = qHTS assay for cell viability of HEK293 cells (AID 743288; active = well fitted curve in the direction sought with a large enough effect; an effect the other way counts as inactive or inconclusive; note: % is set by controls: 0 for no effect and ±100 for the full control effect; nearly all actives have a fitted effect of over 50% in size); conditions: ATP luminescence (CellTiter-Glo), 18 h; max response: stronger effect = lower value
How it was run: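 Readout is luciferase-coupled ATP content (CellTiter-Glo luminescence, 30 min room temperature) as a measure of metabolically competent cells. Parental HEK293 cells were plated 5 h or more before compound addition, then treated 18 h at 37 C.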

[15] = qHTS assay for cell viability of the p53RE-bla HCT-116 cell line (AID 743292; active = well fitted curve in the direction sought with a large enough effect; an effect the other way counts as inactive or inconclusive; note: % is set by controls: 0 for no effect and ±100 for the full control effect; nearly all actives have a fitted effect of over 55% in size)
How it was run: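 Luminescent ATP quantitation (CellTiter-Glo) served as the viability read-out; reagent was added after 16 h compound exposure at 37 C and read after 30 min at room temperature. Cells: p53RE-bla HCT-116, 4,000 per well.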

[16] = target: Nuclear receptor subfamily 1 group I member 2 (Rattus norvegicus) (UniProt Q9R1A7); assay: qHTS assay for small molecule activators of the rat pregnane X receptor (rPXR) signaling pathway (AID 651751; call rule not given here; note: 0% is about no effect); conditions: rPXR reporter cells, luciferase (One-Glo), 24 h
Sequence of Nuclear receptor subfamily 1 group I member 2 (Rattus norvegicus) (Q9R1A7 whole entry, looked up): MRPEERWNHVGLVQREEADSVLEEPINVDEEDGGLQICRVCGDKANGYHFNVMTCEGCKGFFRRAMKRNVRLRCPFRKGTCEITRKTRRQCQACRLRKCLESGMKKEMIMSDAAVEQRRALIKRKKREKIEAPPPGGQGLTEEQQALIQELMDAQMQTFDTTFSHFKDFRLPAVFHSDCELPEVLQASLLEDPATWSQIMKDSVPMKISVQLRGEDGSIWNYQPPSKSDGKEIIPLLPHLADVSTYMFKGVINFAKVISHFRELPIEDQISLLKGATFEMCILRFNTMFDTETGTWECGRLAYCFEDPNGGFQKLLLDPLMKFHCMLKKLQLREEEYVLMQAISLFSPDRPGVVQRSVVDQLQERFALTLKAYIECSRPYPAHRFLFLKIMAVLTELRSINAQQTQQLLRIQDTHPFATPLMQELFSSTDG

[17] = target: Estrogen receptor (Homo sapiens) (UniProt P03372); assay: qHTS assay for small molecule agonists of estrogen receptor alpha signaling (AID 588514);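 note: 0% = vehicle only and 100% = reference agonist; nearly all actives have a fitted effect of over 70% in size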
Sequence of Estrogen receptor (Homo sapiens) (P03372 whole entry, looked up): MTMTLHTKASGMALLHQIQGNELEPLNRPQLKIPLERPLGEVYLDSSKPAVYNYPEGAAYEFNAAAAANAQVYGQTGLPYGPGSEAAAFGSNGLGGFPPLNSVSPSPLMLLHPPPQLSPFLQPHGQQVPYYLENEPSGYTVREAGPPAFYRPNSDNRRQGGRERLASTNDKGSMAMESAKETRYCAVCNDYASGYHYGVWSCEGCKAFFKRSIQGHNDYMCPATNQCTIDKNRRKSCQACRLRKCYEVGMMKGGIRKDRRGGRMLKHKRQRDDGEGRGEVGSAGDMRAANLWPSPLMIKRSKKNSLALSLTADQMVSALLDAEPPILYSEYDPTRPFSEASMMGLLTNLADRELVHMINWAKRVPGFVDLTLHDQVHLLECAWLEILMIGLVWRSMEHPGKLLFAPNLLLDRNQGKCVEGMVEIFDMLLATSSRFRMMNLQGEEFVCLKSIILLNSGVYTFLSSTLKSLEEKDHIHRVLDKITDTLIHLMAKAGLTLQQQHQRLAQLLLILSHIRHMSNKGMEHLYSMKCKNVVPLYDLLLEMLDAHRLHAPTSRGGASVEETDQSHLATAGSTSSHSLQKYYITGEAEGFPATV
How it was run: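 Efficacy is expressed against 20 nM 17-beta-estradiol (100%) and DMSO basal (0%); EC50 from Hill equation. Assay: beta-lactamase reporter in ER-alpha-UAS-bla HEK 293 cells, 18 h compound incubation, CCF4 detection.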

[18] = qHTS assay for small molecule activators of the p53 signaling pathway (AID 651743; active = well fitted activation curve with a large enough effect in the signal ratio, not every such curve was filed as active; the % refers to the signal ratio; note: series mostly up to about 92 µM; % of control where 0% means no effect); conditions: HCT-116 p53RE-bla, beta-lactamase FRET ratio, 16 h; activation: stronger effect = higher value
How it was run: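 Agonist-mode quantitative HTS in HCT-116 cells carrying a p53-response-element beta-lactamase reporter; 16 h compound treatment at 37 C, then FRET substrate loading for 2 h at room temperature and fluorescence read.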

[19] = qHTS assay for small molecule agonists of the antioxidant response element (ARE) signaling pathway measured by Nrf2-dependant transcriptional activity (AID 720636; active = well fitted curve in the direction sought with a large enough effect in the repeat runs; an effect the other way counts as inactive or inconclusive;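 note: HepG2 cells with an ARE-driven luciferase reporter; % of control where 0% means no effect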)
How it was run: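 HepG2 ARE-luc reporter line, 1% dialyzed FBS; 6 hr attachment at 37 C, compound pinned in, 16 hr at 37 C/5% CO2; ONE-Glo, 30 min RT, luminescence read.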

[20] = target: Peroxisome proliferator-activated receptor gamma (Homo sapiens) (UniProt P37231); assay: qHTS assay for small molecule agonists of peroxisome proliferator-activated receptor gamma signaling (AID 588536; active = well fitted curve in the direction sought with a large enough effect in the signal ratio, with a control signal flat, not every such curve was filed as active; the % refers to the signal ratio;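 note: 0% = DMSO basal wells and 100% = rosiglitazone at 2 µM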)
Sequence of Peroxisome proliferator-activated receptor gamma (Homo sapiens) (P37231 whole entry, looked up): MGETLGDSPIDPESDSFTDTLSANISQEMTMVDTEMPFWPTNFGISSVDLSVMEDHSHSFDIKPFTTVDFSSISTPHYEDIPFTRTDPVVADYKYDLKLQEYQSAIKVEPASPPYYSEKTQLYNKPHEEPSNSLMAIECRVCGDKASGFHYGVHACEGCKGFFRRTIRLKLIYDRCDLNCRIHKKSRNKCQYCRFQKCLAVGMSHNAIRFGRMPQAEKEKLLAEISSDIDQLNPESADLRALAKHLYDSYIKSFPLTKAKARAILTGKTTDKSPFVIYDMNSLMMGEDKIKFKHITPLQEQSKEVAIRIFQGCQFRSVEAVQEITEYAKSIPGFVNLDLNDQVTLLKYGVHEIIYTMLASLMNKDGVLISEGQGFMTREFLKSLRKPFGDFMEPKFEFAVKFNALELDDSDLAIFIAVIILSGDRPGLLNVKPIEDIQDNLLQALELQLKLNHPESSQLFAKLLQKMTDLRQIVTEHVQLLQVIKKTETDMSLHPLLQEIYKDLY
How it was run: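 Beta-lactamase reporter read-out: CCF4 fluorescence (ex 405, em 460/530 nm) after 2 h at RT. HEK293 GeneBLAzer cells were treated for 16 h at 37 C. Hill fits gave EC50 and efficacy versus 2 uM rosiglitazone (100%) and DMSO (0%).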

CCC(C)(C)c1cc(-n2nc3ccccc3n2)c(O)c(C(C)(C)CC)c1
-14%: max response [8]
inactive: activation [1] 2.15% | outcome [2] | Potency [3] | Potency [4] | outcome [5] | Potency [6] | Potency [7] | max response [9] 11.8% | activation [10] -0.182% | activation [11] 0.0202% | max response [12] 0.0334% | max response [13] -12.9% | max response [14] -9.99% | Potency [15] | max response [16] -0.463%

N#CC(CCc1ccc(Cl)cc1)(Cn1cncn1)c1ccccc1 (stereo not given)
6.94%: max response [8]
inactive: Potency [17] | activation [1] -4.45% | outcome [5] | Potency [7] | max response [9] -64.1% | activation [18] 0.949% | activation [10] 2.24% | activation [11] 3.22% | Potency [19] | max response [13] -21.6% | max response [14] -24.7% | Potency [15]

CCC(C)Nc1c([N+](=O)[O-])cc(C(C)(C)C)cc1[N+](=O)[O-] (stereo not given)
inactive: Potency [17] | activation [1] -11.2% | outcome [2] | Potency [3] | Potency [20] | Potency [4] | outcome [5] | Potency [6] | Potency [7] | activation [11] 5.25% | max response [12] 8.22% | max response [13] 11% | max response [14] -2.45%

C=C(C)C(=O)OCC(CC)CCCC (stereo not given)
-12.9%: max response [8]
inactive: Potency [17] | activation [1] -12.2% | Potency [20] | Potency [4] | Potency [6] | Potency [7] | max response [9] -2.17% | activation [18] -3.24% | activation [10] -0.248% | activation [11] 1.05% | Potency [19] | max response [13] -12.5% | max response [14] 2.46% | Potency [15] | max response [16] -1.07%

COC(=O)N(C(=O)N1COC2(C(=O)OC)Cc3cc(Cl)ccc3C2=N1)c1ccc(OC(F)(F)F)cc1 (stereo not given)
inactive: Potency [17] | activation [1] 17.1% | Potency [3] | Potency [4] | outcome [5] | activation [18] -1.52% | activation [11] 2.68% | Potency [19] | max response [13] -4.11% | max response [14] -21.9% | Potency [15]

CC1(C)C(C(=O)OC(C#N)c2cccc(Oc3ccccc3)c2)C1(C)C (stereo not given)
-18.6%: max response [8]
inactive: Potency [17] | outcome [2] | Potency [3] | Potency [4] | outcome [5] | Potency [6] | max response [9] -14.5% | activation [18] -5.39% | activation [10] 2.53% | activation [11] -0.509% | max response [12] -0.276% | Potency [19] | max response [13] -19.4% | max response [14] -11.3% | Potency [15]
